According to article PMC11062922 (Nature Chemical Biology, 2023):
Where two headings read alike, the source gives them in different places.

Columns and labels:
Design in all cases: species or system human, MV4-11 + K-562 + COLO205 + SK-N-BE2 + OVCAR-8
[1] = tested on: AKT1; conditions: read-out: apparent Kd, n = 1
[2] = tested on: MAPK14; conditions: read-out: apparent Kd, n = 1
[3] = tested on: RIOK2; conditions: read-out: apparent Kd; compound concentrations:100 nM and 1000 nM (sheet 'Samples'); n = 1
[4] = tested on: TGFBR1; conditions: read-out: apparent Kd, n = 1
[5] = tested on: BMPR1B; conditions: read-out: apparent Kd, compound concentrations: 100 nM and 1000 nM (sheet 'Samples'), n = 1
[6] = tested on: CDK16; conditions: read-out: apparent Kd, compound concentrations: 100 nM and 1000 nM (sheet 'Samples'), n = 1
[7] = tested on: CDKL5; conditions: read-out: apparent Kd, n = 1
[8] = tested on: MAP2K5; conditions: read-out: apparent Kd, n = 1
[9] = tested on: PRKD2; conditions: read-out: apparent Kd, compound concentrations: 100 nM and 1000 nM (sheet 'Samples'), n = 1
[10] = tested on: EPHA5; conditions: read-out: apparent Kd, n = 1
[11] = tested on: EPHB1; conditions: read-out: apparent Kd, n = 1
[12] = tested on: FLT4; conditions: read-out: apparent Kd, compound concentrations: 100 nM and 1000 nM (sheet 'Samples'), n = 1
[13] = tested on: PLK4; conditions: read-out: apparent Kd, n = 1
[14] = tested on: EPHB6; conditions: read-out: apparent Kd, n = 1
[15] = tested on: DDR2; conditions: read-out: apparent Kd; compound concentrations:100 nM and 1000 nM (sheet 'Samples'); n = 1
[16] = tested on: CSNK1D; conditions: read-out: apparent Kd; compound concentrations:100 nM and 1000 nM (sheet 'Samples'); n = 1
[17] = tested on: CDK17; conditions: read-out: apparent Kd, compound concentrations: 100 nM and 1000 nM (sheet 'Samples'), n = 1
[18] = compound concentrations:100 nM and 1000 nM (sheet 'Samples')

Cc1cccc(-c2cc(-c3c[nH]nc3-c3ccccn3)ccn2)c1 [GW679395X]
potency estimated from few doses [1, 18]: 1770 nM
potency estimated from few doses [2, 18]: 1290 nM
potency estimated from few doses [3]: 1630 nM
potency estimated from few doses [4, 18]: 2190 nM

COc1cccc(-n2ncc3c(N/N=C/c4ccc(C(=O)NCCN(C)C)cc4)ncnc32)c1.Cl [GW784307A]
potency estimated from few doses ([5]; CATDS: 3.8430447981996803E-2): 486 nM
potency estimated from few doses ([6]; CATDS: 2.5546052944154699E-2): 2020 nM
potency estimated from few doses ([7]; compound concentrations: 100 nM and 1000 nM (sheet 'Samples'), CATDS: 0.115641908649272): 49.3 nM
potency estimated from few doses ([8]; compound concentrations: 100 nM and 1000 nM (sheet 'Samples'), CATDS: 2.4851428787040001E-2): 2320 nM
potency estimated from few doses ([4]; compound concentrations: 100 nM and 1000 nM (sheet 'Samples'), CATDS: 3.91809843911003E-2): 460 nM

O=C1N=C(NCC(CO)c2ccccc2)S/C1=C\c1ccc2ncccc2c1 (centres unmarked) [RO4582641-000]
potency estimated from few doses ([7]; compound concentrations: 100 nM and 1000 nM (sheet 'Samples'), CATDS: 6.3730815830875698E-2): 1510 nM

Cc1cccc(Nc2nc(NCCN)ncc2C(N)=O)c1 [GSK1292139B]
potency estimated from few doses ([9]; CATDS: 7.4938194739321201E-2): 1250 nM

O=C1N=C(NCc2cccs2)SC1Cc1ccc2ncccc2c1 (centres unmarked) [RO4629078-000]
potency estimated from few doses ([7]; compound concentrations: 100 nM and 1000 nM (sheet 'Samples'), CATDS: 6.9445234986253998E-3): 2320 nM
potency estimated from few doses ([10]; compound concentrations: 100 nM and 1000 nM (sheet 'Samples'), CATDS: 1.5844356878219199E-2): 259 nM
potency estimated from few doses ([11]; compound concentrations: 100 nM and 1000 nM (sheet 'Samples'), CATDS: 1.5393002457868701E-2): 272 nM
potency estimated from few doses ([12]; CATDS: 1.2746443799933199E-2): 389 nM
potency estimated from few doses ([13]; compound concentrations: 100 nM and 1000 nM (sheet 'Samples'), CATDS: 1.60355035004788E-2): 254 nM
potency estimated from few doses ([9]; CATDS: 7.0804860166384202E-3): 2110 nM

COc1cc(Nc2ccnc3cc(-c4ccncc4)ccc23)cc(OC)c1OC.Cl [GW494610A]
potency estimated from few doses ([5]; CATDS: 3.91672481095015E-2): 233 nM
potency estimated from few doses ([11]; compound concentrations: 100 nM and 1000 nM (sheet 'Samples'), CATDS: 2.3499572328162702E-2): 1250 nM
potency estimated from few doses ([14]; compound concentrations: 100 nM and 1000 nM (sheet 'Samples'), CATDS: 2.9510558776715799E-2): 536 nM
potency estimated from few doses ([4]; compound concentrations: 100 nM and 1000 nM (sheet 'Samples'), CATDS: 2.6595956704932502E-2): 765 nM

CCn1cc(-c2ccnc3[nH]c(-c4cccc(CN(C)C)c4)cc23)c(-c2ccc(NC(=O)N(C)C)cc2)n1 [GSK1070916]
potency estimated from few doses [15]: 1830 nM

c1ccc(Oc2ccc(Nc3ccnc4cc(-c5ccc(CN6CCCCC6)o5)ccc34)cc2)nc1 [GW567143X]
potency estimated from few doses ([14]; compound concentrations: 100 nM and 1000 nM (sheet 'Samples'), CATDS: 3.4972740863409998E-2): 1830 nM
potency estimated from few doses ([8]; compound concentrations: 100 nM and 1000 nM (sheet 'Samples'), CATDS: 0.10658346724576): 108 nM

COc1cccc(-n2cnc3c(N/N=C/c4ccncc4)ncnc32)c1 [GW813360X]
potency estimated from few doses ([8]; compound concentrations: 100 nM and 1000 nM (sheet 'Samples'), CATDS: 0.129253463235972): 2170 nM

CN1CCN(Cc2cccc(-c3ccc4c(Nc5ccc(Oc6ccccc6)cc5)ccnc4c3)c2)CC1 [GW578342X]
potency estimated from few doses ([8]; compound concentrations: 100 nM and 1000 nM (sheet 'Samples'), CATDS: 0.10104411833730501): 640 nM

CN1CCN(Cc2ccc(-c3ccc4c(Nc5ccc(Oc6ccccn6)cc5)ccnc4c3)o2)CC1 [GW567140X]
potency estimated from few doses ([8]; compound concentrations: 100 nM and 1000 nM (sheet 'Samples'), CATDS: 0.16913978514831801): 58.2 nM

O=S(=O)(c1ccc(-c2ccnc3[nH]ccc23)cc1)N1CCCC1 [GSK846226A]
potency estimated from few doses [3]: 2220 nM

Cn1cc(-c2cnc(N)c3c(-c4ccc5c(c4)CCN5C(=O)Cc4ccccc4)csc23)cn1 [GSK2593074A]
potency estimated from few doses [14, 18]: 151 nM
potency estimated from few doses [8, 18]: 979 nM

CC(=O)c1c(-c2ccncc2)[nH]c(-c2ccncc2)c1C [GW493036X]
potency estimated from few doses [7, 18]: 1670 nM
potency estimated from few doses [16]: 2040 nM

COc1cc2nccc(Nc3ccc(Oc4ccccc4)cc3)c2cc1OC.Cl [GI261656A]
potency estimated from few doses ([8]; compound concentrations: 100 nM and 1000 nM (sheet 'Samples'), CATDS: 9.9796697062305095E-2): 95.6 nM

Cl.Cn1c(=O)c(Cc2ccc(F)cc2F)cc2cnc(NC3CCOCC3)nc21 [RO3308757-001]
potency estimated from few doses [10, 18]: 399 nM
potency estimated from few doses [11, 18]: 541 nM
potency estimated from few doses [2, 18]: 442 nM
potency estimated from few doses [13, 18]: 963 nM

COc1ccc(-c2nc3n(c2-c2ccncc2)CCC3)cc1.COc1ccc(-c2nc3n(c2-c2ccncc2)CCC3)cc1.O=S(=O)(O)O.O=S(=O)(O)O [SKF-104493-B2]
potency estimated from few doses ([1]; compound concentrations: 100 nM and 1000 nM (sheet 'Samples'), CATDS: 9.7335035775878098E-2): 2500 nM
potency estimated from few doses ([2]; compound concentrations: 100 nM and 1000 nM (sheet 'Samples'), CATDS: 0.181046976908248): 687 nM

CC(=O)N1CCN(c2ccc(Nc3nccc(-c4sc(C(C)C)nc4-c4cccc(NS(=O)(=O)c5cccc(Cl)c5)c4)n3)cn2)CC1 [GSK1660437A]
potency estimated from few doses ([6]; CATDS: 4.5005275972449597E-2): 1070 nM
potency estimated from few doses ([17]; CATDS: 5.6429200744427303E-2): 643 nM
potency estimated from few doses ([13]; compound concentrations: 100 nM and 1000 nM (sheet 'Samples'), CATDS: 0.17154832295699199): 114 nM
potency estimated from few doses ([9]; CATDS: 5.4931765235902902E-2): 680 nM

O=S(=O)(CCOCc1ccc(-c2ccc3ncnc(Nc4ccc(OCc5cccc(F)c5)c(Cl)c4)c3c2)o1)c1ccccc1 [GW615311X]
potency estimated from few doses ([17]; CATDS: 2.3617209164995101E-2): 2010 nM
potency estimated from few doses ([2]; compound concentrations: 100 nM and 1000 nM (sheet 'Samples'), CATDS: 2.8626143180457999E-2): 1290 nM

COc1cc(/C=N/Nc2ncnc3[nH]ncc23)ccc1O [GW578748X]
potency estimated from few doses [3]: 1600 nM

CC(C)c1nc(-c2cccc(NS(=O)(=O)c3c(F)cccc3F)c2)c(-c2ccnc(Nc3ccc(N4CCOCC4)nc3)n2)s1.Cl [GSK1723980B]
potency estimated from few doses ([6]; CATDS: 2.4648897890500801E-2): 294 nM
potency estimated from few doses ([17]; CATDS: 1.84448623420372E-2): 647 nM
potency estimated from few doses ([7]; compound concentrations: 100 nM and 1000 nM (sheet 'Samples'), CATDS: 1.7066760873740601E-2): 848 nM
potency estimated from few doses ([14]; compound concentrations: 100 nM and 1000 nM (sheet 'Samples'), CATDS: 2.4657232775903402E-2): 294 nM
potency estimated from few doses ([12]; CATDS: 3.28978835638193E-2): 161 nM
potency estimated from few doses ([13]; compound concentrations: 100 nM and 1000 nM (sheet 'Samples'), CATDS: 6.4259568423255198E-2): 54.8 nM
potency estimated from few doses ([9]; CATDS: 3.4388885610582398E-2): 149 nM

N#Cc1cnc2cc(-c3cnc(CNCCN4CCOCC4)s3)ccc2c1Nc1ccc(Oc2ccccc2)cc1 [GW664114X]
potency estimated from few doses ([8]; compound concentrations: 100 nM and 1000 nM (sheet 'Samples'), CATDS: 9.4704147517168505E-2): 230 nM

CC(=O)N1CCN(c2ccc(Nc3nccc(-c4sc(C(C)C)nc4-c4cccc(NS(=O)(=O)c5ccccc5)c4)n3)cn2)CC1 [GSK1645872A]
potency estimated from few doses ([5]; CATDS: 3.2416583266463302E-2): 615 nM
potency estimated from few doses ([6]; CATDS: 3.8372919727344801E-2): 431 nM
potency estimated from few doses ([17]; CATDS: 3.2303603060191699E-2): 620 nM
potency estimated from few doses ([7]; compound concentrations: 100 nM and 1000 nM (sheet 'Samples'), CATDS: 2.2966868813045101E-2): 1680 nM
potency estimated from few doses ([14]; compound concentrations: 100 nM and 1000 nM (sheet 'Samples'), CATDS: 2.50190585057842E-2): 1230 nM
potency estimated from few doses ([12]; CATDS: 2.4036705391895501E-2): 1410 nM
potency estimated from few doses ([13]; compound concentrations: 100 nM and 1000 nM (sheet 'Samples'), CATDS: 4.4195990908193997E-2): 331 nM
potency estimated from few doses ([9]; CATDS: 6.4833229163543699E-2): 179 nM
